From PubChem BioAssay (NCATS) come the findings set out here.

Each structure is given as a SMILES string. Several values for one entry are separate records, joined by “and”; a condition that tells them apart may be missing. Equal values may be shown once. Results filed as inconclusive are left out. Activity calls are given as the source filed them. Unless noted, calls follow the shape of the full dose curve.

The nature of test [1]: Cell Viability - BJ (AID 421).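 Also: potency is read from the fitted curve at half-maximal effect; cells exposed to compound for 40 hours at 37 °C before readout.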 The following applies: BJ fibroblast viability, qHTS. Summed up: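 Luminescent ATP signal (CellTiter-Glo, 20 min at room temperature) served as the read-out of viable BJ cells after 40 hours of compound treatment. Responses were scaled between DMSO and 100 uM tamoxifen, and AC50 values were obtained by Hill modeling.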
(In general: qHTS replaces the single test concentration by a dilution series.)

A short description of test [2]: Cell Viability - LYMP2-009 (AID 968; active = well fitted curve in the direction sought with a large enough effect; an effect the other way counts as inactive or inconclusive;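 also: cells exposed to compound for 24 h at 37 °C; 0% = DMSO alone and the full-kill end = tetraoctylammonium bromide at 92 µM; nearly all actives have a fitted effect of over 55% in size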).
Test [3] is described as follows: qHTS Assay for Identification of Small Molecule Inducers of Hypoxia Response (AID 2120; active = well fitted curve in the direction sought with a large enough effect in the signal ratio, with a control signal flat, not every such curve was filed as active; the % refers to the signal ratio; also: 0% is about no effect). Summed up: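 ME-180 HRE-bla cells plated in Opti-MEM/0.5% dialyzed FBS, rested 4-5 h, then dosed with compound titrations by pin tool. After 17 h at 37 degrees C, CCF4 dye loaded 2.5 h at RT; 460/530 nm ratio gave %Activity and AC50.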
The target in test [4] is Bile acid receptor (Homo sapiens) (UniProt Q96RI1). Briefly: qHTS assay for small molecule antagonists of farnesoid X receptor signaling (AID 588526). Also: % is scaled to controls: 0 for no effect and ±100 for the full control effect. Summed up: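 Antagonist mode: titrated compounds tested against chenodeoxycholic acid stimulation (normalized to 50 uM CDCA and DMSO) in GeneBLAzer HEK293T cells for 16 h. Beta-lactamase read by CCF4 fluorescence; IC50 from Hill fits.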
Chain of Bile acid receptor (Homo sapiens) (Q96RI1 whole entry, looked up): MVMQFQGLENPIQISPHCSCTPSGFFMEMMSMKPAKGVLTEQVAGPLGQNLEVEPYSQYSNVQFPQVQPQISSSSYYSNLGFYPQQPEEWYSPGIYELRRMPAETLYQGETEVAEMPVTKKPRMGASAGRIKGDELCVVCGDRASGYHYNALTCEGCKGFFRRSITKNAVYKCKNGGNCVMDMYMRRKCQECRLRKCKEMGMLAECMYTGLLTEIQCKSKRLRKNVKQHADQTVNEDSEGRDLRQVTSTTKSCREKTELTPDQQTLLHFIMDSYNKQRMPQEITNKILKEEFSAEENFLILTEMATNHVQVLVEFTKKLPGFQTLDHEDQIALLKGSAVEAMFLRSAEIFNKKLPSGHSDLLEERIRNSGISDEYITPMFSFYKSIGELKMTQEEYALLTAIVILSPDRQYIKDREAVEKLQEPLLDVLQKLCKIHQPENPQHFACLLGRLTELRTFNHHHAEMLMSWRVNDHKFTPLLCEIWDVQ

Test [5] has the same target. Briefly: qHTS assay for small molecule agonists of farnesoid X receptor signaling (AID 588527).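 Also: 0% = vehicle basal and 100% = reference agonist.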 Conditions: HEK293T FXR-UAS-bla, beta-lactamase ratio, 16 h; stronger effect = higher value. Summed up: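 FXR-UAS-bla HEK293T, 10% dialyzed FBS; cpds up to 92 uM titration, 16 h 37 C; CCF4 dye 2 h RT; fluorescence. Normalized to chenodeoxycholic acid 100 uM (100%) and DMSO (0%); Hill fit gives EC50, efficacy.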

The nature of test [6]: qHTS assay for small molecule antagonists of peroxisome proliferator-activated receptor delta signaling (AID 588535).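 Also: cells co-treated with a PPAR-delta agonist as stimulator during compound exposure.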 The following applies: HEK293T PPARd-UAS-bla, beta-lactamase FRET ratio, 18 h; 460 nm channel. Summed up:
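Antagonist-mode beta-lactamase reporter (GeneBLAzer PPAR-delta-UAS-bla) in HEK293T cells, 2% charcoal/dextran FBS, 4000 cells/well. Compound titrations, 18 h at 37 C; CCF4 ratio read, IC50 and efficacy from Hill fits.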

The target of test [7] is Vitamin D3 receptor (Homo sapiens) (UniProt P11473). Briefly: qHTS assay for small molecule antagonists of vitamin D receptor signaling (AID 588541).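 Also: receptor activated by calcitriol during compound treatment; % is scaled to controls: 0 for no effect and ±100 for the full control effect.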 Summed up:
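VDR-UAS-bla HEK293T cells in 2% charcoal-stripped FBS were stimulated with 1-alpha,25-dihydroxyvitamin D3 (3 nM final) plus compound for 16 h at 37 C. The beta-lactamase CCF4 readout was normalized to 50 nM agonist and DMSO, and Hill fits gave IC50.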

Test [8] shares this target. Briefly: qHTS assay for small molecule agonists of vitamin D receptor signaling (AID 588543).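 Also: 0% = DMSO basal and 100% = reference agonist control.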 Summed up:
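qHTS in agonist mode: compound titrations stimulate a VDR-driven β-lactamase reporter in HEK293T cells over 16 h at 37 °C. Response normalized to 50 nM 1α,25-dihydroxyvitamin D3 = 100%, DMSO = 0%; Hill fitting gives EC50 and maximal response.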

The target in test [9] is Retinoic acid receptor RXR-alpha (Homo sapiens) (UniProt P19793). Briefly: qHTS assay for small molecule antagonists of retinoid X receptor alpha signaling (AID 588546; active = well fitted inhibition curve with a large enough effect in the signal ratio, with a control signal flat, not every such curve was filed as active; the % refers to the signal ratio;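 also: cells stimulated with 9-cis-retinoic acid as agonist; % is scaled to controls: 0 for no effect and ±100 for the full control effect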). The following applies: HEK293T RXRa-UAS-bla, beta-lactamase ratio, antagonist mode. The procedure, abridged:
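Beta-lactamase reporter inhibition, read as CCF4 fluorescence ratio (ex 405, em 460/530 nm) after 2 h at RT. HEK293T UAS-bla cells, 2500/well, were stimulated with 9-cis-RA at 500 or 100 nM final alongside test compound for 18 h at 37 C.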

Test [10] in a line: qHTS assay for small molecule agonists of the antioxidant response element (ARE) signaling pathway (AID 651741; active = well fitted activation curve with a large enough effect in the signal ratio; the % refers to the signal ratio; also: potency is read from the fitted curve at half-maximal effect; as to activation: % of control where 0% means no effect). Summed up: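 CellSensor ARE-bla HepG2 cells (2,000/well) carrying ARE-driven beta-lactamase, exposed 16 h at 37 C. LiveBLAzer B/G FRET substrate added for 2 h at room temperature; fluorescence intensity read.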
The nature of test [11]: qHTS assay for small molecule activators of the nuclear factor-kappa B (NF-kB) signaling pathway (AID 651749; active = well fitted activation curve with a large enough effect in the signal ratio; the % refers to the signal ratio; also: % of control where 0% means no effect). Conditions: NF-kB-bla ME-180 cells, beta-lactamase FRET ratio, 16 h; activation: stronger effect = higher value. The procedure, abridged: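 NF-kB-bla ME-180 cells carrying a beta-lactamase reporter under an NF-kB response element, 2,000 cells/well, exposed to compound for 16 hr at 37C; FRET-based beta-lactamase fluorescence read-out of pathway activation.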

A short description of test [12]: qHTS assay for small molecule disruptors of the mitochondrial membrane potential - 5 hr assay (AID 651755). Also: % is scaled to controls: 0 for no effect and ±100 for the full control effect; nearly all actives have a fitted effect of over 40% in size. Summed up:
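HepG2 cells (2,000/well), attached overnight, exposed to compound 5 hr at 37C, then Mito-MPS dye 30 min. Fluorescence read for monomers (490/535 nm) and aggregates (540/590 nm).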

The nature of test [13]: qHTS assay for small molecule agonists of the antioxidant response element (ARE) signaling pathway measured by Nrf2-dependant transcriptional activity - cell viability counter screen (AID 720653; active = well fitted curve in the direction sought with a large enough effect in the repeat runs; an effect the other way counts as inactive or inconclusive; also: % is scaled to controls: 0 for no effect and ±100 for the full control effect). Conditions: ARE-bla HepG2 viability, CellTiter-Glo ATP luminescence, 16 h; stronger effect = lower value. The procedure, abridged:
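ARE-bla HepG2 cells treated with compounds for 16 h at 37C; this counter screen measures viability as intracellular ATP by CellTiter-Glo luminescence after 30 min at room temperature.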

Test [14] is described as follows: qHTS assay for small molecule activators of the human pregnane X receptor (PXR) signaling pathway (AID 720659; call rule not given here; also: 0% is about no effect).
Test [15] in a line: KB-8-5-11 P-gp reporter qHTS against the NCATS DSHEA and TCM libraries (AID 1919977; active = well fitted curve in the direction sought with a large enough effect; an effect the other way counts as inactive or inconclusive; also: 0% is about no effect). The procedure, abridged: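 Cells were seeded, allowed ~4 h to attach, dosed by pin tool (substance titrations), incubated ~72 h at 37C, then lysed with CellTiter-Glo for 30 min at room temperature before luminescence reading.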
Test [16] in a line: Cell Viability - SH-SY5Y (AID 544; active = well fitted curve in the direction sought with a large enough effect; an effect the other way counts as inactive or inconclusive;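 also: 0% = DMSO alone and -100% = 100 µM tamoxifen; nearly all actives have a fitted effect of over 55% in size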). The following applies: SH-SY5Y neuroblastoma cell viability; viability change, negative = cytotoxic: at 92.2 µM (top of the series). The procedure, abridged: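 Luminescent ATP read-out (CellTiter-Glo) measures loss of viable SH-SY5Y neuroblastoma cells after 40 hr compound exposure at 37 °C. AC50 values derive from standard Hill modelling of qHTS concentration-response data.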

A short description of test [17]: Cell Viability - LYMP1-003 - Assay at 40 hr (AID 964; active = well fitted curve in the direction sought with a large enough effect; an effect the other way counts as inactive or inconclusive; also: % is scaled to controls: 0 for no effect and ±100 for the full control effect; nearly all actives have a fitted effect of over 60% in size). The procedure, abridged: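 Cells were seeded at 2500 per well and incubated 5 hr at 37 C. Compounds were added across a concentration series and left 40 hr at 37 C. CellTiter-Glo was added for 30 min at room temperature before luminescence reading.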
A short description of test [18]: Cell Viability - LYMP2-017 (AID 972; active = well fitted curve in the direction sought with a large enough effect; an effect the other way counts as inactive or inconclusive;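 also: cells exposed to compound for 24 hours at 37 °C; % is scaled to controls: 0 for no effect and ±100 for the full control effect; nearly all actives have a fitted effect of over 55% in size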). The procedure, abridged: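 2500 cells/well, 5 h 37 C; cpd 24 h 37 C in complete medium; CellTiter-Glo, 30 min RT; luminescence (ATP). AC50 via Hill fit, qHTS.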
Test [19] has as its target Thyroid hormone receptor beta (Homo sapiens) (UniProt P10828). Briefly: qHTS assay for small molecule agonists of thyroid hormone receptor beta signaling (AID 588545). Summed up: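 Agonist-mode beta-lactamase reporter assay, HEK 293 cells, 2% charcoal/dextran FBS; cells plated 4 hrs, compound 18 hrs at 37 C, CCF4 2 hrs RT. Normalized to 10 nM T3 (100%) and DMSO (0%); Hill fit gives EC50, efficacy.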

Test [20] in a line: Cellular Toxicity (caspase-3) N2a (AID 665; active = well fitted curve in the direction sought with a large enough effect; an effect the other way counts as inactive or inconclusive;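 also: compound exposure lasted 16 h at 37 °C before readout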). Conditions: N2a cells, luminescence, normalized: DMSO 0%, 10 µM staurosporine 100%; at 92.2 µM (top of the series). Summed up: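 N2a cells, 1500/well, 5 h settle at 37 °C; cpd 16 h, 37 °C; Caspase-Glo 3/7, 1 h RT; luminescence. Norm: DMSO = 0, 10 uM staurosporine = 100%. AC50, Hill fit.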

Chain of Retinoic acid receptor RXR-alpha (Homo sapiens) (P19793 whole entry, looked up): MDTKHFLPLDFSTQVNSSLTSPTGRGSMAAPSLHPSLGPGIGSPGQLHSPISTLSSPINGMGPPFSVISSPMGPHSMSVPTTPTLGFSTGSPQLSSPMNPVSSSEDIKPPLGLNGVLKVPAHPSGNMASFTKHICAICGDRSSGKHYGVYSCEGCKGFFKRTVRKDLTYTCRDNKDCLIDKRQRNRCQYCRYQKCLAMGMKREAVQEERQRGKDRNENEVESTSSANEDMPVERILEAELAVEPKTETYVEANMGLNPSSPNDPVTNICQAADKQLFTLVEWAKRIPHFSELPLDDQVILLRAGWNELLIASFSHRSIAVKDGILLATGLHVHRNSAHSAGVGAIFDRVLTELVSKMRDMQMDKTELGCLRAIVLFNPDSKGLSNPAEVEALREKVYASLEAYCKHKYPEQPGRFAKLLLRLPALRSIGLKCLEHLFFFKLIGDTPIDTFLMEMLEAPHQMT
Chain of Thyroid hormone receptor beta (Homo sapiens) (P10828 whole entry, looked up): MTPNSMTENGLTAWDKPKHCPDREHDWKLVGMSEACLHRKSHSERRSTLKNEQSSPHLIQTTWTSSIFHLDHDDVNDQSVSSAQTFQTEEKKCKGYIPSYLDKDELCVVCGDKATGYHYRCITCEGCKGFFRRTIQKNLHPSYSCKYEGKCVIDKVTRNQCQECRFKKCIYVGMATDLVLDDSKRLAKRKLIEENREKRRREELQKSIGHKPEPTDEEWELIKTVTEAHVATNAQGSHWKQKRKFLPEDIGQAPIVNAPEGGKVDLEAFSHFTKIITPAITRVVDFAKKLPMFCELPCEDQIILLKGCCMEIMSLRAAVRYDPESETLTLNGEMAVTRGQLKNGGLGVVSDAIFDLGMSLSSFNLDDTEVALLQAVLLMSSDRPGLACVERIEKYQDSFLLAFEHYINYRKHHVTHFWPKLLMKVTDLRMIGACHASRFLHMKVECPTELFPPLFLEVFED
Chain of Vitamin D3 receptor (Homo sapiens) (P11473 whole entry, looked up): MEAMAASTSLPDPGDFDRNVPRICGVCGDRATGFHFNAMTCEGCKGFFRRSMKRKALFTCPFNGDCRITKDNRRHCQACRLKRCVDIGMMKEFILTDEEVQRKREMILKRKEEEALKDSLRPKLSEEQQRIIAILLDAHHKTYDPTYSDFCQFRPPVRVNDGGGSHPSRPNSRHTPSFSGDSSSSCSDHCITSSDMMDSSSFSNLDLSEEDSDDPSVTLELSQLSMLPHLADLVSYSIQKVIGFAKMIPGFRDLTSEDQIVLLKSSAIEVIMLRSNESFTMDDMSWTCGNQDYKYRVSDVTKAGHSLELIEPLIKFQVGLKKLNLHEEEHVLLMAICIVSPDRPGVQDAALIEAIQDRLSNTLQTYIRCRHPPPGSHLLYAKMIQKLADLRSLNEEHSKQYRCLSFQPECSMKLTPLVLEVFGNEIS

Take `Cc1ccc2ccccc2c1`: the Potency in test [1] was > 92 µM (inactive). Moreover, the Potency result in test [2], in [10] and in test [12] was “inactive” throughout. In addition, the compound was called inactive in test [3], in test [4], in test [7], in [8] and in test [14]. Besides, the activation in [5] is -0.561% (inactive); in test [11], -0.574% (inactive). For the same compound, the max response in test [6] was 14.3%; in [9] it was -9.3% (inactive); in [13], -3.38% (inactive).

Take `C=CC(C)(CCC=C(C)C)OC(C)=O` (stereo not given): the activation in test [5] is -2.23% (inactive). Further, the Potency result in [15] is “inactive”.

On to `Clc1nc(Cl)nc(Cl)n1`, for which the viability change, negative = cytotoxic in test [16] is -96.5% (active). Also, the Potency result in test [17], in test [18] and in test [10] was “inactive” each time. Moreover, the compound was classed as inactive in test [3], in [7] and in test [8]. For the same compound, the max response in [6] is -3.59% and 8.32%; in test [9] it was 12.3% (inactive) and -0.616% (inactive). The activation in test [11] is 0.499% (inactive) and 0.444% (inactive).

Consider `C[N+](C)(C)Cc1ccccc1`, for which the Potency result in [16], in [18], in test [10] and in test [12] was “inactive” each time. Also, the compound was called inactive in test [4], in [7], in [8], in [19] and in test [14]. Besides, in [5], the activation is -0.315% (inactive) and 0.14% (inactive). Also, the max response was -16.9% and 15.9% in test [6]; -0.49% (inactive) and -11.3% (inactive) in test [13].

With `c1ccc(OP(Oc2ccccc2)Oc2ccccc2)cc1`, the Potency result in [2] and in [12] was “inactive” throughout. The outcome in [7], in test [8], in [19] and in test [14] was inactive. Further, the max response in test [9] was 4.67% (inactive) and -4.17% (inactive); in test [13], 3.55% (inactive) and -14.3% (inactive). Besides, in test [11], the activation was -3.6% (inactive) and -0.416% (inactive).

For the compound `CC(O)CCl` (stereo not given), the Potency in test [1] is > 92 µM (inactive); in test [10], 54.5 µM (active). For the same compound, the Potency entry in test [16], in [17] and in test [2] was “inactive” each time. In addition, the caspase-3 activation in [20] is 3.17% (inactive). The compound was classed as inactive in [4], in test [7], in [8], in [19] and in [14]. For the same compound, the activation in test [5] was -2.4% (inactive) and 3.49% (inactive); in [11], 1% (inactive) and -0.134% (inactive). Further, the max response in test [6] was -27.3% and -9.22%.

On to `Brc1ccc(Oc2cc(Br)c(Br)cc2Br)c(Br)c1`, for which the Potency result in [16] and in [17] was “inactive” throughout. For the same compound, the result in test [3], in [7] and in test [8] was inactive. Moreover, the activation in [5] is 0.173% (inactive) and 5.65% (inactive); in test [11] it was 0.934% (inactive) and 2.14% (inactive) and 2.73% (inactive). Besides, the max response in [6] was 18.7% and 4.79%; in test [9], -5.38% (inactive) and -23.6% (inactive).
